# Compound activity as filed in PubChem BioAssay.
# The list is not random: actives were taken first. Their share in the collection is about 3.2%.
# Tau FP inhib = qHTS for Inhibitors of Tau Fibril Formation, Fluorescence Polarization | K18 P301L tau heparin fibrillization, Alexa594 FP, 6 h | AID 1468, 2008 | Potency, µM (doses to about 57.7 µM), for inactives: at the highest dose activity, negative = inhibition, most hits filed as inhibitors | hit rate 0.39% among 280,000; further: potency means the concentration at half of the fitted maximal effect; on the % scale 0 is the no-effect control and ±100 the full control effect; nearly all actives have a fitted effect of over 55% in size
# Target sequence (P10636 561-689 P618L limits assumed): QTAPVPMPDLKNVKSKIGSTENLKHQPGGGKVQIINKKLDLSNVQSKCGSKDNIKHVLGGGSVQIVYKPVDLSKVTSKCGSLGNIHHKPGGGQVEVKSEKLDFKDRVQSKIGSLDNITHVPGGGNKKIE
#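 Compound effects on tau fibrillization are measured by Alexa 594 fluorescence polarization (ex 555, em 632 nm). K18 P301L tau is used at 15 uM with 0.24 uM labeled tracer, and 20 uM heparin induces aggregation over 6 hr at 37 C.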
# KDM4E inh = qHTS Assay for Inhibitors of Human Jumonji Domain Containing 2E (JMJD2E); Potency, µM (titrated, usually from 57.1 µM), for inactives: at the highest dose activity change, negative = inhibition, most hits filed as inhibitors; JMJD2E catalytic domain, FDH-coupled NADH fluorescence (FDH is formaldehyde dehydrogenase); Lysine-specific demethylase 4E (Homo sapiens), B2RXH2; hit rate 1.6% among 230,000; active means well fitted inhibition curve with a large enough effect, not every such curve was filed as active; inconclusive means small, poorly fitted or top-dose-only effect, or another doubt; inactive means no such curve, though single readings can be large or run the other way;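 further: potency means the concentration at half of the fitted maximal effect; 0% = wells with enzyme and -100% = buffer wells without enzyme; nearly all actives have a fitted effect of over 50% in size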
# CBFb RUNX1 block = qHTS Assay for Compounds Blocking the Interaction Between CBF-beta and RUNX1 for the Treatment of Acute Myeloid Leukemia; Runt-related transcription factor 1 (Homo sapiens) + Core-binding factor subunit beta …; AID 1477, 2009; Potency, µM (doses to about 59.8 µM), for the others: top-dose activity, negative = inhibition, most hits filed as inhibitors; 230,000 tested, under 10 active; AlphaScreen CBFb-His/RUNX1-biotin binding, biochemical; further: % of control where 0% means no effect
# Target sequence (Q01196 whole entry, looked up): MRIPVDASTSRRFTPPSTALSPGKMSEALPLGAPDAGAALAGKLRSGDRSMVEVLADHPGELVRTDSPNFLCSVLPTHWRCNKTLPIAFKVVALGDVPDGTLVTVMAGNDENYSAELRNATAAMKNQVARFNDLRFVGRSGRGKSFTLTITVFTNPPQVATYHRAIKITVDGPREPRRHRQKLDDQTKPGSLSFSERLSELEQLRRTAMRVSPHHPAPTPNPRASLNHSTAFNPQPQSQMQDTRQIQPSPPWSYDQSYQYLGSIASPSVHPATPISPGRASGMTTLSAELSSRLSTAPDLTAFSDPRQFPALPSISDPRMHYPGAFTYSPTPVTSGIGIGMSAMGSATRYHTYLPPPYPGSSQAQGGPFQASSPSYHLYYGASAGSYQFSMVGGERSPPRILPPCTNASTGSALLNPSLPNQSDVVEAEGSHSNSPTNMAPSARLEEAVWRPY
# Target sequence (Q13951 whole entry, looked up): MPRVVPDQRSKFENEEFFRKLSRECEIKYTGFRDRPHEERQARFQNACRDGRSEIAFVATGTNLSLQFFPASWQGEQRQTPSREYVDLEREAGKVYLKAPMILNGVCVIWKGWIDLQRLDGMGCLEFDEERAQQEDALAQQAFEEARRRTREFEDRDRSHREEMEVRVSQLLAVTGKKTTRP
#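 CBF-beta (His) and RUNX1 (biotin), 30 nM each; 20 min preassociation; + compound, 15 min; + beads 50 ng each (Ni, streptavidin), 90 min; RT; AlphaScreen read.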
# Tau fibril ThT = qHTS for Inhibitors of Tau Fibril Formation, Thioflavin T Binding. Microtubule-associated protein tau (Homo sapiens), P10636. recombinant tau K18 P301L, heparin-induced fibrillization, ThT fluorescence. Potency, µM (titrated, usually from 57.4 µM), without a hit: at the top dose activity, negative = inhibition, actives largely listed as inhibitors. hit rate 2.1% among 270,000; further: potency means the concentration at half of the fitted maximal effect; on the % scale 0 is the no-effect control and ±100 the full control effect; nearly all actives have a fitted effect of over 55% in size
#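 Heparin-induced (20 uM) aggregation of recombinant human K18 P301L tau, 15 uM unlabeled with 0.24 uM labeled, pH 7 acetate buffer, 6 hr at 37 C with compound. Fibrils quantified by 30 uM ThT fluorescence after 1 hr ambient incubation.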
# Tau fluor cs = Counterscreen qHTS for Inhibitors of Tau Fibril Formation, Fluorescence Polarization; tau K18 P301L (four-repeat tau fragment) Alexa594 fluorescence, heparin fibrillization; Potency, µM (highest dose often 57.7 µM), for the others: at the top dose activity change, negative = decrease; hit rate 0.93% among 280,000; AID 1463, 2008; further: potency means the concentration at half of the fitted maximal effect; on the % scale 0 is the no-effect control and ±100 the full control effect; nearly all actives have a fitted effect of over 55% in size
#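 Human K18 P301L tau (15 uM unlabeled plus 0.24 uM Alexa 594-labeled, final) in 100 mM sodium acetate pH 7 was mixed with compound and 20 uM heparin and incubated 6 hr at 37 C.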
# LMNA splice mod = qHTS Assay for Modulators of Lamin A Splicing. HeLa LMNA splicing GFP/RFP minigene ratio, 48 h. hit rate 0.01% among 200,000. Potency, µM (top dose mostly 46.1 µM), for inactives: at the highest dose ratio change, negative = inhibition, usual class: inhibitors; active means well fitted inhibition curve with a large enough effect in the signal ratio, with a control signal flat, not every such curve was filed as active; inconclusive means small, poorly fitted or top-dose-only effect, or effect the other way, or a change in a side signal; the % refers to the signal ratio; further: potency means the concentration at half of the fitted maximal effect; on the % scale 0 is the no-effect control and ±100 the full control effect
#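 Read-out is the ratio of GFP to DsRed2 object intensity, acquired by 488 nm laser-scanning cytometry on HeLa lamin A-EGFP minigene reporter cells. Compound incubation 48 hrs at 37 °C in Opti-MEM with 2% FBS; DMSO 0.5% final.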
# * marks the source's active call; other numbers are inactive results; u = inconclusive; x = no result shown; ! = a repeat was not active; [ ] = remark or other dose. Unless noted, the call rests on the fitted dose curve; in most records, active means well fitted curve in the direction sought with a large enough effect; inconclusive means small, poorly fitted or top-dose-only effect, or another doubt; inactive means no such curve, though single readings can be large; an effect the other way counts as inactive or inconclusive.
SMILES,Tau FP inhib,KDM4E inh,CBFb RUNX1 block,Tau fibril ThT,Tau fluor cs,LMNA splice mod
CCOc1cc(C2Nc3ccccc3C(=O)N2c2ccccc2)ccc1O (stereo unspecified),2.1%,u,-4.8%,-6.6%,-7.1%,2.6%
COC(=O)C1=C(C)NC(=O)/C1=C\c1ccc2c(c1)OCO2,6.7%,-6.1%,5.0%,12.6µM*,-14.8%,-6.4%
O=[N+]([O-])c1ccc(/C=N/N/C(=N/c2ccccn2)c2ccccn2)cc1,-5.7%,-7.2%,-8.5%,u,-11.5%,0.7%
Cc1ccc(N=Nc2c(C)[nH][nH]c2=O)c(C)c1,-5.7%,-2.7%,-21.3%,8.91µM*,-23.2%,u
O=[N+]([O-])c1cc(C(F)(F)F)ccc1NCCNC(=S)Nc1ccc(Cl)cc1,20µM*,-3.5%,-11.9%,11.2µM*,7.08µM*[quencher],u
O=C(Nc1ccc(F)cc1)Nc1nnc(COc2ccccc2F)s1,14.1µM*,6.7%,-0.6%,10.4%,u,u
Cc1ccc(NC(=S)NCCSc2ccc(Cl)cc2)cc1,u,-2.0%,-9.2%,-10.3%,u,u
CCOC(=O)c1c(C)[nH]c(N=Nc2ccccc2Cl)c1C,1.8%,-27.6%,x,5.01µM*,u,x
Cc1ccc(C(=O)Nc2cccc([N+](=O)[O-])c2)cc1S(=O)(=O)Nc1ccc(NC(=O)c2ccccc2)cc1,u,-4.6%,0.5%,-16.2%,4.47µM*[quencher],u
COc1cccc(OC)c1C1=Nn2c(nnc2-c2ccccc2O)SC1,x,x,5.4%,x,x,x
COc1cccc(-c2ccc3c(N)c(C(=O)c4ccc(Br)cc4)sc3n2)c1,u,x,x,4.47µM*,2.51µM*[quencher],x
O=C(COc1ccc(F)cc1)NCc1ccc2c(c1)CCN2C(=O)c1ccc(F)cc1,8.3%,x,x,-4.4%,-5.3%,u
O=C(Nc1ccc(F)cc1F)c1cc2nc(-c3ccco3)cc(C(F)(F)Cl)n2n1,7.1%,x,x,-2.7%,3.1%,u
Fc1ccc(Nc2ccc3ccccc3n2)c(F)c1,9.5%,22.4µM*,8.1%,-5.2%,-21.1%,x
Cc1cc(C)cc(NC(=O)C(=O)NCCc2c[nH]c3ccccc23)c1,-4.2%,-9.9%,-18.0%,u,15.8µM*[quencher],x
COc1ccc(C(=O)CSc2nnc(-c3ccco3)c(-c3ccco3)n2)cc1,u,u,x,14.1µM*,u,28.7%[46 µM]
Nc1c(C(=O)N/N=C/c2cccnc2)oc2nc(-c3ccco3)cc(-c3ccco3)c12,u,u,-16.7%,15.8µM*,u,x
CCOc1ccc(Cc2n[nH]c(=S)n2N)cc1,5.3%,-0.9%,4.9%,9.8%,3.9%,-2.4%
CC(C)(C)c1ccc(C(=O)Nc2ccc(C=C(C#N)C#N)cc2)cc1,u,11.2µM*,4.7%,u,-8.6%,-5.4%
COc1ccc(C)cc1NC1(c2ccccc2)C(=O)c2ccccc2C1=O,6.9%,x,x,-11.5%,-21.0%,u
CCc1ccc(NS(=O)(=O)c2ccc3oc(=O)c4ncn(CC)c4c3c2)cc1,-7.8%,x,x,-7.8%,-19.6%,x
CC(CNC(=S)Nc1cc(F)cc(F)c1)CSc1ccc(Cl)cc1 (stereo unspecified),28.2µM*,-6.7%,-5.3%,5.0%,u,x
CN(C)c1ccc(/C=N/n2ncc3ccccc32)cc1,14.3%,u,u,3.98µM*,u,u
Cc1ccc2nc(-c3c[nH]c4ccccc34)c(Nc3ccccc3)n2c1,1.6%,x,x,-6.7%,u,x
Cn1c(COc2ccc(Br)cc2)nnc1SC1CCc2ccccc2C1=O (stereo unspecified),u,u,4.6%,31.6µM*,u,u
SMILES,Tau FP inhib,KDM4E inh,CBFb RUNX1 block,Tau fibril ThT,Tau fluor cs,LMNA splice mod
CN1/C(=C\C=C(/C#N)C(=O)Nc2ccc(Cl)cc2)C(C)(C)c2ccccc21,-1.9%,-1.1%,13.3%,u,-5.9%,-4.4%
N#Cc1ccc(C[C@H](C(=O)O)N2C(=O)c3ccc(C(=O)O)cc3C2=O)cc1,x,x,10.4%,x,x,x
Cc1ccc(CNC(=O)CSc2nc3c(sc4ccccc43)c(=O)n2CCCC(=O)NCCO)cc1,-14.1%,x,x,u,-14.3%,x
CCOC(=O)c1c(NC(=O)c2ccc(S(=O)(=O)N3CCCC(C)C3)cc2)sc2c1CC(C)(C)NC2(C)C (stereo unspecified),-8.5%,x,x,0.1%,2.3%,u
CCN1CCN(C(=O)c2ccc3c(c2)N(Cc2ccc(F)cc2)C(=O)c2ccccc2S3(=O)=O)CC1,-9.6%,x,x,-1.7%,-11.9%,x
COc1ccc(NC(=O)CSc2nc(-c3ccc(F)cc3)c3cccc(C)c3n2)cc1,u,x,x,5.9%,0.8%,x
Cc1nn(-c2ccccc2)c(N)c1N=Nc1cccc(S(=O)(=O)N2CCOCC2)c1,5.7%,-17.1%,x,u,u,x
Cc1ccc(NC(=O)CC(c2ccc(F)cc2)N2Cc3ccccc3C2=O)cc1C (stereo unspecified),u,x,x,u,2.0%,x
O=C(/C=C/c1ccccc1)/C=C/c1ccccc1,u,-4.3%,-1.4%,7.94µM*,-20.3%,u
O=C(CSc1nnnn1-c1ccc(F)cc1)c1ccc(O)c(O)c1,8.0%,28.2µM*,-23.3%,u,u,u
CC1CCN(S(=O)(=O)c2cc(C(=O)N3CCN(c4cccc(Cl)c4)CC3)n(C)c2)CC1,5.1%,x,x,-8.0%,-7.3%,-0.7%[46 µM]
CS(=O)(=O)Nc1ccc(Br)cc1C(=O)c1ccccc1,2.9%,-5.3%,-2.0%,4.6%,-2.9%,25.4%
CC1=CC2=NC(=O)/C(=C/c3cccs3)C(=N)N2O1,u,-8.0%,-0.6%,-17.3%,-13.6%,x
CC(=O)Nc1sc(N/N=C\c2ccccc2)nc1-c1cccs1,-5.9%,-4.7%,-12.5%,10µM*,u,-14.7%
COc1cc(CNc2ccc(N3CCCC3)cc2)cc(Cl)c1OC,u,14.1µM*,-0.6%,3.98µM*,u,x
